# Experimental data from PubChem BioAssay AID641 (Vanderbilt High Throughput Screening Facility, 2007).
# Among all 58,000 compounds or so, about 3,400 (5.9%) were called active. The sample as a whole holds a higher share of actives than the screen did. A number with no mark means an inactive call.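 How the source made its calls: active means luminescence count or its row- and column-corrected plate score outside the 99.7% band of the plate's sample wells, on either side; inactive means the rest.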
# Target: D(1A) dopamine receptor (Homo sapiens) (UniProt P21728)
# Test: D1 CRE-luciferase signal change, two-sided – cell-based, HEK293 D1, dopamine EC30, D1 allosteric modulator project, primary screen (AID 641)
# Details: dopamine EC30 potentiation, at 10 µM, actives deviate in either direction
# Sequence of D(1A) dopamine receptor (Homo sapiens) (P21728 whole entry, looked up): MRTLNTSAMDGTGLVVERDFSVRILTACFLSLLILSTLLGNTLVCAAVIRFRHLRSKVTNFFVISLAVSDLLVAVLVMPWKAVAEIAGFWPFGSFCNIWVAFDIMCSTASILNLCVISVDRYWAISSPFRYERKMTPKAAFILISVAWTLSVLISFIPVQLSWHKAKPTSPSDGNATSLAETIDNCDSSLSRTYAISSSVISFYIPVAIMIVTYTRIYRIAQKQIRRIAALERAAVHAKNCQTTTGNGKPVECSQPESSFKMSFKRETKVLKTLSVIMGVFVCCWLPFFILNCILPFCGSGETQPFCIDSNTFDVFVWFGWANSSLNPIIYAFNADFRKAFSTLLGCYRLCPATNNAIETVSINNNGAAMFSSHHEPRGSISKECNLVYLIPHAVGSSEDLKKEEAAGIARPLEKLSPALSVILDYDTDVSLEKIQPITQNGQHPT
row,Structure (SMILES),B-score
1,CC(=O)Nc1cccc(Oc2cc(C#N)c(C#N)cc2N2CCOCC2)c1,10.6 (active)
2,COc1cc(-c2nn3c(-c4cccc(C)c4)nnc3s2)cc(OC)c1OC,5.22 (active)
3,COc1cccc2c(=O)n(CC(=O)N3CCCCCC3)ccc12,0.116
4,COc1ccc(C2=CC(c3cccc(OC)c3)n3nnnc3N2)cc1 (stereo not given),1.89
5,Cc1cc(=O)n2nc(N3CCCC3C(=O)NCCCN3CC(C)CC(C)C3)sc2n1 (stereo not given),-0.000281
6,CCOC(=O)c1ccn(-c2nc(-c3ccco3)cc(C(F)(F)F)n2)n1,-0.161
7,CC1OC2C(OC1C)N(S(C)(=O)=O)CCN2S(C)(=O)=O (stereo not given),-0.145
8,Cc1ccc(-c2noc(CSc3nnnn3-c3ccccc3)n2)cc1,0.0126
9,O=C(Cn1cnc2c(nnn2-c2ccccc2)c1=O)N1CCC(Cc2ccccc2)CC1,-0.43
10,Cc1ccc(C(c2nnnn2C(C)(C)C)N2CCc3ccccc3C2)cc1 (stereo not given),-2.5 (active)
11,CCOCC(=O)Nc1sc2c(c1C(=O)OCC)CCCC2,-0.0785
12,Cc1ccccc1CSCC(=O)NC(=O)NC(C)(C)C,0.485
13,O=S(=O)(NCCNS(=O)(=O)c1ccccc1)c1ccccc1,0.231
14,CCOC(=O)/C=c1\s/c(=C\c2ccccc2OC)c(=O)n1CC(=O)N1CCOCC1,4.29 (active)
15,Cc1cc2cc(CNC(=O)c3ccc(S(=O)(=O)N4CCOCC4)cc3)ccc2[nH]1,0.133
16,CCCN1C(=O)C(NC(C)=O)c2cc(OC)ccc21 (stereo not given),0.478
17,COc1cc(C(O)c2nc3ccccc3n2C)cc(OC)c1OC (stereo not given),-0.575
18,CC(C)n1c(C(O)c2ccccc2)nc2ccccc21 (stereo not given),3.08 (active)
19,CCOc1ccccc1NC(=O)C1CCN(S(=O)(=O)c2c(C)nn(C)c2C)CC1,-0.536
20,COc1ccc(NC(=O)C2CCCN(S(=O)(=O)c3cccc4cccnc34)C2)cc1OC (stereo not given),11.5 (active)
21,COc1ccc(-n2c(SC)nc(O)cc2=O)cc1,0.0194
22,CC(C)(C)n1nnnc1C(c1ccc2ncccc2c1)N1CCSCC1 (stereo not given),-0.519

row,Structure (SMILES),B-score
1,COc1cccc(C2/C(=C(/O)c3ccc(F)cc3)C(=O)C(=O)N2CCN(C)C)c1 (stereo not given),-0.0254
2,Cc1onc(-c2ccccc2)c1C(=O)N1CCOCC1,-1.43
3,O=C(c1cc(-c2cccc(O)c2)on1)N1CCc2ccccc2C1,-0.88
4,CCCNS(=O)(=O)c1ccc2c(c1)CCCN2C(C)=O,-1.43
5,O=C1Nc2c(Br)cc(Br)cc2C1(O)N1CCOCC1 (stereo not given),0.955
6,CCC(=O)N1CCc2cc(S(=O)(=O)NC(C(=O)N3CCc4ccccc4C3)C(C)C)ccc21 (stereo not given),1.68
7,COCCn1nnnc1CN1CCC(NC(=O)Nc2cccc(OC)c2)CC1,-0.857
8,CCN1CCCC1CNc1ncnc2c1[nH]c1ccc(F)cc12 (stereo not given),-0.311
9,CCOc1cc(NC(=O)c2ccco2)c(OCC)cc1NC(=O)COc1ccccc1,-0.0288
10,CC(=O)NCC(=O)N(C)C(C(=O)Nc1ccc2c(c1)OCCO2)c1ccccc1 (stereo not given),1.86
11,CCN(CC)CCN1C(=O)C(=O)/C(=C(/O)c2ccccc2)C1c1ccccc1F (stereo not given),0.045
12,CCSc1nc2c(c(=O)[nH]1)C(c1cccnc1)C(C(=O)OC(C)C)=C(C)N2 (stereo not given),0.843
13,Cc1cc(/C=N/n2cnnc2)c(C)n1-c1ccc2ncccc2c1,-0.264
14,CCOC(=O)NC(C(F)(F)F)(C(F)(F)F)P(=O)(c1ccccc1)c1ccccc1,-0.00139
15,COC(=O)c1oc2ccc(Br)cc2c1NC(C)=O,0.0355
16,O=C(Nc1nnc(-c2ccc(Cl)cc2)o1)c1ccccc1Br,-0.685
17,Cn1c(=O)c2c(nc(CN3CCOCC3)n2Cc2ccccc2)n(C)c1=O,-0.887
18,CCOC(=O)c1cc(C)sc1NC(=O)C1CCC1,7.64 (active)
19,CCOC(=O)c1ccccc1NC(=O)CC1Nc2ccccc2NC1=O (stereo not given),-0.897
20,CCOC(=O)c1cc2n(c1C)-c1ccccc1C2=O,4.61 (active)
21,CC(Nc1nc(N2CCCC2)nc2ccccc12)c1ccccc1 (stereo not given),-4.18 (active)
22,COc1ccc(OC)c(C(=O)c2coc3ccc(OC)cc23)c1,0.803

row,Structure (SMILES),B-score
1,COc1ccc(NC(=O)CN(C)S(=O)(=O)c2ccccc2)cc1OC,-0.205
2,C=CCNC(=O)CCCOc1cccc(C)c1,0.267
3,Fc1cc(F)c2nc(N3CCOCC3)sc2c1,0.966
4,CCOc1ccc2[nH]c(=O)c(C(c3nnnn3CCOC)N3CCOCC3)cc2c1 (stereo not given),10.2 (active)
5,CC(=O)c1cccc(NC(=O)c2ccncc2)c1,-0.215
6,COC(=O)COc1ccc2oc(=O)cc(C)c2c1,0.00198
7,O=c1cccc(-c2ccc(Br)cc2)o1,1.11
8,Fc1ccc(OCc2nn3c(Cn4nnc5ccccc54)nnc3s2)cc1,-0.628
9,COc1ccccc1N1CC(O)=C(c2nc3ccccc3s2)C1=N,-0.346
10,CC1(C)Cc2ccccc2-c2nc(CN3CCOCC3)[nH]c(=O)c21,11.8 (active)
11,O=C(COc1ccccc1Cl)Nn1cnnc1,-0.264
12,Cc1c(-c2nn(C)c(=O)c3ccccc23)oc2ccc(F)cc2c1=O,1.77
13,Cc1cccc(N2CCN(Cc3c(C)n(C)n(-c4ccccc4)c3=O)CC2)c1C,-0.359
14,FC(F)Oc1ccccc1C1CC(c2ccc(Br)s2)Nc2ncnn21 (stereo not given),0.0618
15,c1ccc(CCC2=NCCn3cccc32)cc1,-0.434
16,COc1ccc(CC(=O)Nc2ccc(-c3nnc(-c4ccccc4)o3)cc2)cc1,0.0608
17,COC(=O)C(C)Sc1ccc2nnc(-c3cccc(F)c3)n2n1 (stereo not given),0.378
18,CN(C)c1nc(N)nc(CSc2nnnn2-c2cccc3ccccc23)n1,7.63 (active)
19,Cc1ccc(S(=O)(=O)c2c(N)n(C)c3nc4ccccc4nc23)cc1,8.84 (active)
20,Cc1ccc(-c2nc(COC(=O)c3c(C)noc3C)cs2)cc1,-0.259
21,c1nnc2c3c4c(sc3ncn12)CCC4,0.277
